What follows are compounds tested against Receptor tyrosine-protein kinase erbB-4 (Homo sapiens) (UniProt Q15303). Settings: at 0.1 µM.
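Note: values are averaged percent inhibition of ERBB4 kinase activity.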

Receptor tyrosine-protein kinase erbB-4 (Homo sapiens), sequence (Q15303 whole entry): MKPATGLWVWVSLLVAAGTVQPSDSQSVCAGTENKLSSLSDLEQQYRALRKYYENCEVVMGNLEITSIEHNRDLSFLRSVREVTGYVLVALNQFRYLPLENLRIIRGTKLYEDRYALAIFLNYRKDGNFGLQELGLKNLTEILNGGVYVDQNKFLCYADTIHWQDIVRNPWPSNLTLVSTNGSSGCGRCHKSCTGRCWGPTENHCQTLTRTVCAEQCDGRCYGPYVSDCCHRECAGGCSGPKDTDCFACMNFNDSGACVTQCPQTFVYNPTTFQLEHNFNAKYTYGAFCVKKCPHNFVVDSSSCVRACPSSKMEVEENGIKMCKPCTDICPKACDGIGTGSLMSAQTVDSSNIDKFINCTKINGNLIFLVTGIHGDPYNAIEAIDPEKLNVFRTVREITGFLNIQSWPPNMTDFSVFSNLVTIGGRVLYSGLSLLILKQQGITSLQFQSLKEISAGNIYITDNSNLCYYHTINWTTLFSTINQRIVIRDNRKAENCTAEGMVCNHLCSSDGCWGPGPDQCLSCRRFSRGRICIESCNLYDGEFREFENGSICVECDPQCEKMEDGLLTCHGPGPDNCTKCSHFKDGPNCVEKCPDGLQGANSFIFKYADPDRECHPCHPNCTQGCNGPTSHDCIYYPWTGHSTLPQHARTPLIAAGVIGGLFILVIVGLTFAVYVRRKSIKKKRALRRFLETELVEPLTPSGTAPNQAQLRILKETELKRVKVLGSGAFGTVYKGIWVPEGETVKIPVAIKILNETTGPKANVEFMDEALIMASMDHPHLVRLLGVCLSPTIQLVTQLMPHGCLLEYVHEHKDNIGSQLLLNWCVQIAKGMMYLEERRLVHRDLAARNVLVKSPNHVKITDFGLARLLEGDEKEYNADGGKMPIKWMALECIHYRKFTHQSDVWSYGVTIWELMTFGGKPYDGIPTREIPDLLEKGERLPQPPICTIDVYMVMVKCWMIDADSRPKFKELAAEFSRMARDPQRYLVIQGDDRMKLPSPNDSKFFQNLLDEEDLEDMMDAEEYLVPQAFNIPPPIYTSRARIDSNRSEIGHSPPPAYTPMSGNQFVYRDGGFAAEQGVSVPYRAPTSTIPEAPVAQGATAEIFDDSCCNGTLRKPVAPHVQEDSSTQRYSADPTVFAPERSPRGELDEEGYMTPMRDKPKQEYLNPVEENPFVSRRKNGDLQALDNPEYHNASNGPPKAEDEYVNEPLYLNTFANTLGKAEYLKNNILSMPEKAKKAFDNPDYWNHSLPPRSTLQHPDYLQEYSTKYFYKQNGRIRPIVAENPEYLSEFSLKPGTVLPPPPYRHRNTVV

Question: With `C[C@@H](Oc1cc(-n2cnc3ccc(OCC4CCN(C)CC4)cc32)sc1C(N)=O)c1ccccc1C(F)(F)F` as the compound, how does the inhibition read?
Answer: -5.11%

Question: `Cc1cc(O)cc(C)c1/C=C/c1cncc(C(=O)N(C)C)c1` was tested. Which inhibition did it give?
Answer: 9.24%

Question: `c1ccc(Nc2ncc(-c3ccccc3)o2)cc1` was tested. Which inhibition did it give?
Answer: 11%

Question: How did the inhibition turn out when `COc1ccc(-c2nn3ncccc3c2-c2ccnc(Nc3cccc(C(F)(F)F)c3)n2)cc1` was run?
Answer: 25.8%

Question: Which inhibition does the source give for `Cc1ccc(NC(=O)CC2CC2)cc1-c1ccc(C(=O)NCC2CC2)cc1` here?
Answer: 6.43%

Question: `COC(=O)c1ccc2c(c1)C(=Cc1cc(Br)c(O)c(Br)c1)C(=O)N2` was tested. Which inhibition did it give?
Answer: 3.22%

Question: For `Cc1ccc2c(-c3ccnc(Nc4ccc5c(c4)OCCO5)n3)c(-c3ccc(C(F)(F)F)cc3)nn2n1`, which inhibition is on record?
Answer: 3.46%

Question: With `COc1cc(/C=N/Nc2ncnc3c2cnn3C(C)C)ccc1O` as the compound, how does the inhibition read?
Answer: 3.96%

Question: For `Nc1ccc(C#Cc2cncnc2Nc2ccc(OCc3cccc(F)c3)c(Cl)c2)cc1`, which inhibition is on record?
Answer: 12.9%

Question: How did the inhibition turn out when `ON=C1CCc2cc(-c3nc(C4CCNCC4)[nH]c3-c3ccncc3)ccc21` was run?
Answer: 5.23%

Question: For `COc1cccc(-n2ncc3c(N/N=C/c4ccc(C)cc4)ncnc32)c1`, which inhibition is on record?
Answer: 6.09%

Question: How did the inhibition turn out when `CCS(=O)(=O)c1ccc(OC)c(Nc2ncc(-c3cccc(OC)c3)o2)c1` was run?
Answer: 10.5%

Question: With `CC(C)c1ccc2c(c1)NC(=O)/C2=N/Nc1ccc(S(N)(=O)=O)cc1` as the compound, how does the inhibition read?
Answer: 1.45%

Question: With `Cc1cc(Cl)cc2c1NC(=O)C2=NNc1ccc(S(N)(=O)=O)cc1` as the compound, how does the inhibition read?
Answer: 6.08%

Question: How did the inhibition turn out when `CC(C)c1ccc(Nc2nccc(-c3cnn4ncccc34)n2)cc1` was run?
Answer: 8.58%

Question: How did the inhibition turn out when `N#Cc1cccc(Nc2nccc(-c3cnn4ncccc34)n2)c1` was run?
Answer: 8.57%

Question: `Oc1cccc(-c2nc(-c3ccccc3)[nH]c2-c2ccncc2)c1` was tested. Which inhibition did it give?
Answer: 12.6%

Question: How did the inhibition turn out when `CN1CCN(C(=O)c2ccc(NC(=O)Nc3ccc(N(C)c4ccnc(Nc5ccc(CS(C)(=O)=O)cc5)n4)cc3)cc2)CC1` was run?
Answer: 7.39%

Question: How did the inhibition turn out when `COC(=O)Nc1nc2cc(Oc3ccc(NC(=O)Nc4cccc(Br)c4)cc3)ccc2[nH]1` was run?
Answer: 7.14%

Question: How did the inhibition turn out when `COc1cccc(-n2ncc3c(N/N=C/c4ccc(S(C)(=O)=O)cc4)ncnc32)c1` was run?
Answer: 7.91%

Question: `NS(=O)(=O)c1ccc(NC=C2C(=O)Nc3ccc4ncsc4c32)cc1` was tested. Which inhibition did it give?
Answer: 17.8%

Question: With `CS(=O)(=O)CCNCc1nc(-c2ccc3ncnc(Nc4ccc(OCc5cccc(C(F)(F)F)c5)cc4)c3c2)cs1` as the compound, how does the inhibition read?
Answer: 6.42%

Question: `C[C@@H](Oc1cc(-n2cnc3ccc(OC[C@@H](O)CO)cc32)sc1C(N)=O)c1ccccc1Cl` was tested. Which inhibition did it give?
Answer: -3.03%

Question: How did the inhibition turn out when `NS(=O)(=O)c1ccc(-c2cc3ccncc3cc2OCc2ccccc2)cc1` was run?
Answer: 7.38%

Question: For `NS(=O)(=O)c1ccc(Nc2cc(-c3cccc(O)c3)n[nH]2)cc1`, which inhibition is on record?
Answer: 14.3%

Question: How did the inhibition turn out when `Cc1ccc(Nc2ccnc(Nc3cccc(C(N)=O)c3)n2)cc1O` was run?
Answer: 6.84%

Question: Which inhibition does the source give for `COc1cccc(-n2nc(C)c3c(N/N=C(\C)c4ccncc4)ncnc32)c1` here?
Answer: 0.79%

Question: How did the inhibition turn out when `CCn1c(-c2nonc2N)nc2ccc(F)cc21` was run?
Answer: 20.6%

Question: How did the inhibition turn out when `COc1cc2ncn(-c3cc(OCc4ccccc4S(C)(=O)=O)c(C#N)s3)c2cc1OC` was run?
Answer: 8.79%

Question: Which inhibition does the source give for `COc1cc2ncnc(Nc3ccc(C)c(O)c3)c2cc1OC` here?
Answer: 31.7%

Question: For `NS(=O)(=O)c1cccc(-c2cc3ccncc3cc2OCc2ccccc2)c1`, which inhibition is on record?
Answer: 8.81%

Question: How did the inhibition turn out when `COC(=O)c1cncc(/C=C/c2c(C)cc(O)cc2C)c1` was run?
Answer: 7.72%

Question: With `COc1cc(Nc2nccc(-c3cnn4ncccc34)n2)cc(OC)c1` as the compound, how does the inhibition read?
Answer: 5.96%

— ChEMBL document CHEMBL1961873, “Compounds: GSK PKIS; Assays: Nanosyn kinase panel” (2012)
